Test systems include NCI-H23 lung; NCI-H226 lung; NCI-H322M lung; HOP-62 NSCLC; NCI-H460 lung; HOP-92 NSCLC; NCI-H522 lung; A549/ATCC NSCLC; 786-0 renal; COLO 205 colon; DU-145 prostate; K-562 leukemia; MALME-3M melanoma; MDA-MB-231 breast; RXF 393 renal; SF-268 CNS; SF-295 CNS; SF-539 CNS; UACC-257 melanoma; M14 melanoma.
What all share (experiment): NCI-60 one-dose screen, 48 h (100 = growth as untreated, 0 = no growth, -100 = all killed)
Settings in all cases: 10 µM unless noted

We go through eight compounds from PubChem BioAssay (NCI).

Compounds without any hit were thinned out: in the full panel of roughly 83,000, 20% have a hit.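 96-well plates, one dose, 48 hours. Percent growth reported; active if below 10.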 Values without a mark were called inactive. Calls of active or inactive are those of the source.

For the compound `COc1ccc(N=C2NN=C(c3c[nH]c4ccccc34)CS2)cc1OC`, the growth in the assay on NCI-H23 lung is 67.7%; in the assay with NCI-H226 lung it was 80.6%; in the assay with NCI-H322M lung it was 70%; with HOP-62 NSCLC, 50.5%; in the assay on NCI-H460 lung, 26.9%; with HOP-92 NSCLC, 19.6%. Further, the growth is -34.1% (active) with NCI-H522 lung; 55% in the assay on A549/ATCC NSCLC; 54.8% in the assay on 786-0 renal; 57.9% in the assay on COLO 205 colon; 65.9% with DU-145 prostate; 36.6% with K-562 leukemia. In addition, the growth in the assay on MALME-3M melanoma was 69.3%; with MDA-MB-231 breast, 55.4%; in the assay on RXF 393 renal, 68.6%; in the assay with SF-268 CNS, 56.2%; with SF-295 CNS, -31.9% (active); in the assay with SF-539 CNS, 51.8%. The growth in the assay on UACC-257 melanoma is 77.4%; in the assay with M14 melanoma, 34%.
In the case of `O=C(/C=C/c1ccccc1)c1cccc2ccccc12`, the growth in the assay with NCI-H23 lung was 26.2%; with NCI-H226 lung it was 41.2%; in the assay on NCI-H322M lung it was 57.5%; in the assay on HOP-62 NSCLC, 37.7%; in the assay with NCI-H460 lung, 10.6%; in the assay on HOP-92 NSCLC, 47.3%. The growth in the assay with NCI-H522 lung was 17.2%; in the assay on A549/ATCC NSCLC it was 39%; in the assay with 786-0 renal, 83.5%; in the assay with COLO 205 colon, 97.7%; in the assay with DU-145 prostate it was 15.6%; in the assay on K-562 leukemia, 10.6%. Also, the growth with MALME-3M melanoma is 68.8%; in the assay on MDA-MB-231 breast, 55.1%; in the assay with RXF 393 renal it was 12.4%; with SF-268 CNS, 42.1%; with SF-295 CNS it was 34.8%; in the assay on SF-539 CNS, 51.2%. Further, the growth in the assay with UACC-257 melanoma was 40.2%; with M14 melanoma, 86.7%.
Take `O=C1Nc2ccccc2/C1=N/N1C(=O)CN(CCCl)C1=O`: the growth with NCI-H23 lung is 100%; in the assay with NCI-H226 lung, 95.1%; with NCI-H322M lung, 101%; with HOP-62 NSCLC, 97.5%; in the assay on NCI-H460 lung, 102%; with HOP-92 NSCLC, 110%. For the same compound, the growth is 89.7% with NCI-H522 lung; 104% in the assay with A549/ATCC NSCLC; 101% in the assay on 786-0 renal; 112% in the assay with COLO 205 colon; 119% with DU-145 prostate; 97.5% with K-562 leukemia. Further, the growth in the assay with MALME-3M melanoma is 107%; with MDA-MB-231 breast, 117%; in the assay with RXF 393 renal, 115%; in the assay with SF-268 CNS, 102%; in the assay with SF-295 CNS it was 99.6%; in the assay on SF-539 CNS it was 105%. Moreover, the growth in the assay with UACC-257 melanoma was 96.6%; with M14 melanoma, 107%.
With `CN(C)c1ccc(C(=S)c2ccc(N(C)C)cc2)cc1`, the growth with NCI-H23 lung is 78.9%; in the assay with NCI-H226 lung, 85.9%; in the assay with NCI-H322M lung it was 103%; in the assay on HOP-62 NSCLC, 65.8%; in the assay on NCI-H460 lung, 92.6%; with HOP-92 NSCLC, 71.3%. Also, the growth in the assay with NCI-H522 lung was 29%; in the assay on A549/ATCC NSCLC, 67%; in the assay on 786-0 renal it was 95.6%; in the assay with COLO 205 colon, 62%; in the assay with DU-145 prostate, 98.9%; in the assay on K-562 leukemia it was 28.4%. In addition, the growth in the assay on MALME-3M melanoma was 50.3%; in the assay with MDA-MB-231 breast it was 72.2%; in the assay on RXF 393 renal, 84.2%; in the assay with SF-268 CNS it was 79.7%; in the assay with SF-295 CNS, 80%; with SF-539 CNS it was 77.1%. The growth in the assay with UACC-257 melanoma is 81%.
In the case of `Cc1ccc(C(=O)c2ccc(CC(=O)N/N=C/c3cccc(O)c3O)n2C)cc1`, the growth in the assay on NCI-H23 lung was 45.4%; in the assay with NCI-H226 lung, 69.1%; with NCI-H322M lung, 54.4%; in the assay with HOP-62 NSCLC, 49.9%; in the assay on NCI-H460 lung, 8.65% (active); in the assay with HOP-92 NSCLC it was 56.3%. For the same compound, the growth with NCI-H522 lung was 48.8%; in the assay on A549/ATCC NSCLC it was 58.7%; with 786-0 renal it was 76.4%; in the assay on COLO 205 colon it was 63%; in the assay with DU-145 prostate, 49.3%; with K-562 leukemia, 30.4%. Moreover, the growth with MALME-3M melanoma is 58.7%; in the assay with MDA-MB-231 breast it was 45.3%; in the assay with RXF 393 renal it was 29.7%; with SF-268 CNS, 37.2%; in the assay on SF-295 CNS it was 83.5%; with SF-539 CNS, 33.8%. Moreover, the values for the growth with UACC-257 melanoma and in the assay with M14 melanoma were 89.7% and 28.5%, respectively.
On to `COC(=O)c1c2c(c(C)[n+]([O-])c1C)C(=O)C(NCc1ccccc1)=CC2=O`, for which the growth in the assay on NCI-H23 lung was 9.17% (active); with NCI-H226 lung, 73.3%; in the assay with NCI-H322M lung, 7.15% (active); with HOP-62 NSCLC, 67.1%; in the assay on NCI-H460 lung, 11%; with HOP-92 NSCLC, 71.1%. Also, the growth in the assay with NCI-H522 lung is 28.8%; with A549/ATCC NSCLC, 13.7%; in the assay on 786-0 renal, 60%; in the assay on COLO 205 colon, -9.35% (active); in the assay with DU-145 prostate it was 42.4%; in the assay with K-562 leukemia it was 24.4%. The growth was -77.8% (active) in the assay with MALME-3M melanoma; 10.6% in the assay with MDA-MB-231 breast; 3% (active) in the assay with RXF 393 renal; 28.3% in the assay with SF-268 CNS; 43.5% with SF-295 CNS; 8.86% (active) with SF-539 CNS. Moreover, the growth with UACC-257 melanoma was -22% (active).
Turning to `COc1cc(/C=C/c2cn[nH]c2-c2ccc(C)cc2)cc(OC)c1OC`, the growth with NCI-H23 lung was 56.2%; in the assay on NCI-H226 lung it was 65.4%; with NCI-H322M lung, 56.7%; with HOP-62 NSCLC, 33.8%; in the assay with NCI-H460 lung, 17.1%; in the assay with HOP-92 NSCLC it was 45.6%. In addition, the growth in the assay with NCI-H522 lung was 23.1%; in the assay with A549/ATCC NSCLC, 29.2%; with 786-0 renal it was 37.1%; in the assay with COLO 205 colon it was 12.6%; with DU-145 prostate, 43.4%; with K-562 leukemia it was 15.5%. Further, the growth with MALME-3M melanoma is 52.3%; with MDA-MB-231 breast, 47.4%; in the assay on RXF 393 renal, 16.1%; in the assay on SF-268 CNS, 49.2%; in the assay on SF-295 CNS it was 11.5%; in the assay with SF-539 CNS, 41.7%. Besides, the growth with UACC-257 melanoma was 39.5%.
With `Cc1cc(=O)n(C(=S)Nc2ccc(Cl)cc2)c2cc(O)ccc12`, the growth is 85.6% in the assay with NCI-H23 lung; 80.5% in the assay on NCI-H226 lung; 97.7% in the assay on NCI-H322M lung; 84.1% with HOP-62 NSCLC; 110% in the assay with NCI-H460 lung; 84.6% with HOP-92 NSCLC. Further, the growth in the assay on NCI-H522 lung was 94.9%; in the assay with A549/ATCC NSCLC, 106%; in the assay on 786-0 renal, 109%; in the assay on COLO 205 colon it was 103%; with DU-145 prostate, 109%; with K-562 leukemia, 113%. Also, the growth with MALME-3M melanoma is 91.5%; in the assay with MDA-MB-231 breast, 92.4%; in the assay on RXF 393 renal it was 99.7%; with SF-268 CNS, 102%; in the assay with SF-295 CNS, 99.8%; in the assay with SF-539 CNS, 101%. Further, the growth with UACC-257 melanoma is 110%.
